Reference: PubChem BioAssay AID2284094 (EPA ToxCast)
Activity calls are given as the source filed them. Rule for the calls: active = hit-call score of the fitted dose curve at least 0.9, where 1 is the maximum; inactive = score below 0.9.

Biological target: human VHR Phosphatase, DUSP3 (gene 1845) (UniProt P51452)
Assay: ERF_FR_ENZ_hDUSP3: Eurofins (ERF) Enzymatic Assay for human VHR Phosphatase
Protocol: ERF_FR_ENZ_hDUSP3 is a biochemical, single-readout assay that uses extracted gene-proteins in a cell-free assay. Measurements were taken 0.5 hour after chemical dosing in a 96-well plate. See VHR Human Phosphatase Enzymatic Assay, PhosphataseProfiler.ERF_FR_ENZ_hDUSP3 is an assay component calculated from the ERF_FR_ENZ_hDUSP3 assay. It is designed to measure enzyme activity using a type of enzyme reporter as detected by fluorescence intensity with spectrophotometry technology.Data from the assay component ERF_FR_ENZ_hDUSP3 was analyzed at the assay endpoint, ERF_FR_ENZ_hDUSP3, in the positive analysis fitting direction relative to DMSO as the negative control and baseline of activity. Using a type of enzyme reporter, loss-of-signal activity can be used to understand changes in enzymatic activity as they relate to gene DUSP3. To generalize the intended target to other relatable targets, this assay endpoint is annotated to the […].
Human recombinant protein phosphatase VHR expressed in E. coli is used. Test compound and/or vehicle is preincubated with 0.2 mU/ml enzyme for 15 minutes at 37C in modified HEPES buffer pH 7.2. The reaction is initiated by addition of 100 uM DiFMUP for 60 minutes. Determination of the amount of DiFMU formed is read spectrofluorimetrically at 358 nm/450 nm. Compounds are screened at 10 uM.

Sequence of human VHR Phosphatase, DUSP3 (gene 1845) (P51452 whole entry, looked up): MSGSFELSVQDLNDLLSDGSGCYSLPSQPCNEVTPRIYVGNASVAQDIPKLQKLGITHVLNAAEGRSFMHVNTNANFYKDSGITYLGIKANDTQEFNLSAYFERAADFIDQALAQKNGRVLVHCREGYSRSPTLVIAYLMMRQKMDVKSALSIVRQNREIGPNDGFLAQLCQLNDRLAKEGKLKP

Row | Structure (SMILES) | AC50
1 | O=C(/C=C/c1ccc(O)cc1)CC(=O)/C=C/c1ccc(O)cc1 | 1.01 nM (active)
